# Dicer inh: inhibitors of Dicer pre-microRNA processing, primary screen, biochemical, cat-ELCCA, chemiluminescence; Endoribonuclease Dicer (Homo sapiens), Q9UPY3; cat-ELCCA pre-miR-21 Dicer processing; active compounds read high; z-score at 25 µM; 47,000 tested, 6% active; in the data active = z-score above about 3, passing the limit was not always enough;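 note: higher signal means more uncleaved substrate so more Dicer inhibition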
# Numbers stand for hits; - = inactive. Only a selection was taken, and hits are over-represented in it overall.
SMILES,Dicer inh
COc1cc2c(cc1OC)C(C)N(S(C)(=O)=O)CC2 (centres undefined),-
COc1ccc(O)c(-c2cc(C(F)(F)F)nc(-c3ccccc3)n2)c1,-
CSc1sc(Br)c2c1/C(=N/OC(=O)c1ccccc1Cl)CC(C)(C)C2,-
O=C1C2Sc3[nH]c(=O)sc3C(c3ccc(O)cc3)C2C(=O)N1c1ccc(Br)cc1 (centres undefined),-
CC(C)(C)c1ccc(OS(=O)(=O)c2ccc(Cl)cc2Cl)cc1,-
Cn1nc(-c2ccccc2)cc1NC(=O)Nc1ccc(OC(F)(F)F)cc1,-
O=c1cc(CSC(=S)N2CCSCC2)c2ccccc2[nH]1,-
Cc1ccc(-c2nc(N)sc2C)cc1,-
CCOCCOC(=O)C(C)Oc1ccc2c(=O)c(Oc3cc(C)c(Cl)c(C)c3)coc2c1 (centres undefined),-
O=C(O)CSCC(=O)NCc1csc2ccccc12,4.35
CCOc1ccc(-n2c(O)cnc2Nc2nc(C)cc(C)n2)cc1,-
CCc1c(C)nc2ccc(Br)cc2c1SCCC(=O)O,3.16
NS(=O)(=O)c1cc(Cl)ccc1Cl,-
Cc1[nH]n(-c2ccccc2)c(=O)c1N=Nc1c(C)n(C)n(-c2ccccc2)c1=O,-
Clc1ccc2c(c1)c(-c1ccccc1)nc1nncn12,-
N#C/C(=C\Nc1cnccn1)C(=O)c1cccs1,-
CSc1sccc1/C=C(/C#N)S(C)(=O)=O,-
CCOC(=O)c1c(C)oc2ccc(OCC(N)=O)cc12,-
COc1ccccc1C(=O)NC(Nc1ccc(F)cc1)(C(F)(F)F)C(F)(F)F,-
CC(C)(C)S(=O)(=O)/C(C#N)=C/N1CCOCC1,-
CNC(=S)N(CCS(=O)(=O)c1ccc(Cl)cc1)Cc1cccs1,3.2
O=C(OCc1ccc(Cl)cc1)c1cnc(N2CCSCC2)nc1C(F)(F)F,-
CCOC(=O)c1c(NC(=O)CCC(=O)O)sc2c1CCCC2,-
COc1nc2c(c(-c3cccs3)c1C#N)C(=O)c1ccccc1-2,-
C/C(N)=N/S(=O)(=O)c1cc(Cl)c(Oc2ccc([N+](=O)[O-])cc2)c(Cl)c1,-
SMILES,Dicer inh
O=C(Nc1nnc(C(F)(F)F)s1)c1c(F)cccc1F,-
CCCCc1cc(C)c2nc(-c3ccc(OC)c(OC)c3)cc(C(=O)O)c2c1,-
Cc1ccc2c(c1)c(C)c(C)n2CC(O)CN1CCOCC1 (centres undefined),4.6
Cc1ccc(C)c(COc2ccc(C)nc2NC(=O)c2ccc(F)cc2)c1,3.8
O=C(Nc1nnc(CCSc2ccc3ccccc3c2)s1)c1ccco1,-
CC=C(C)C(=O)O[C@H]1[C@H](OC(C)=O)C2(CO)C(CC1(C)C)C1=CCC3C4(C)CCC(OC5O[C@H](C(=O)O)[C@@H](O[C@@H]6O[C@H](CO)[C@@H](O)[C@H](O)[C@H]6O)[C@H](O)[C@H]5O[C@@H]5O[C@H](CO)C(O)[C@H](O)[C@H]5O)[C@](C)(CO)C4CCC3(C)[C@]1(C)C[C@H]2O (some centres undefined),-
Cc1ccc(S(=O)(=O)C(CC(=O)c2ccco2)c2ccc(Cl)cc2)cc1 (centres undefined),-
CCNCC(=O)Nc1c(C)cccc1C,-
Cc1ccc(-c2cc(NC3=CC(=O)CC(C)(C)C3)n[nH]2)cc1,3.7
CSc1c(C#N)c(-c2cccs2)nn1C(=O)C(C)(C)C,-
Cc1ccc(O)c(C2=Nc3ccccc3N=C(c3ccco3)C2)c1,4
COCCNC(=O)CN1C(=O)c2ccccc2S1(=O)=O,-
O=S(=O)(Cc1ccc(Cl)c(Cl)c1)Cc1ccc(Cl)c(Cl)c1,-
COc1cc(C2c3c(oc4ccccc4c3=O)C(=O)N2c2ccccn2)ccc1OCCC(C)C (centres undefined),3.5
CC12CN3CC(C)(CN(C1)C3c1ccccc1F)C2=O (centres undefined),-
CCOc1cc(C2C(C(=O)OCCSCC)=C(C)NC3=C2C(=O)CCC3)ccc1O (centres undefined),-
Cc1c(-n2cccc2)cc2c(c1[N+](=O)[O-])C(C)(C)CC2(C)C,-
CC(C)(C)c1ccc(-c2nc(NC(=O)CSc3nnc4ccccn34)ns2)cc1,3
N#CCCN1C(=O)C(=O)c2ccccc21,-
CCCCCCCCSc1ncn[nH]1,-
CCCc1nn2c(=O)c(NC(=O)c3ccc(C(C)(C)C)cc3)cnc2s1,-
COc1ccc(CNCc2ccc3c(c2)OCO3)cc1OC,-
CC(C)(C)OC(=O)N[C@@H](Cc1ccccc1)C(=O)NNC(=S)NCC1CC1,-
Cc1[nH]n(C)c(=O)c1N=Nc1c(Cl)cc(C(F)(F)F)cc1Cl,-
CC(=O)Oc1ccc2c(c1)C(=O)c1cc(OC(C)=O)ccc1-2,6.2
SMILES,Dicer inh
OCCNc1ncnc2c1oc1ccccc12,-
COc1ccc(Oc2c(Cl)cnn(-c3ccc([N+](=O)[O-])cc3)c2=O)cc1,-
CN(C)CCS(C)(=O)=O,-
COc1ccc2c(c1)CCC/C2=N\NC(N)=O,-
COc1cccc(OCc2nc(-c3ccc(Cl)cc3)no2)c1,-
CC(=O)Oc1cc2sc(=O)oc2c2ccccc12,-
O=S(=O)(Nc1ccc(F)cc1)c1cc(Cl)c(Cl)cc1Cl,-
CC(=O)c1cc(Cl)cc(Cl)c1OC(=O)c1ccccc1Cl,-
CC(=O)OCC12COC(c3ccc(OC(C)=O)cc3)C(C(C)=CC1C)C2C (centres undefined),3.42

# Assay outcomes from PubChem.
